Holding throughout (format): functional
For assay [1], the system named is Plasmodium falciparum. The assay is described as follows: GSK_TCMDC: Inhibition of Plasmodium falciparum 3D7 in whole red blood cells, using parasite LDH activity as an index of growth. Test compounds present at 2uM.
Assay [2] deals with Plasmodium falciparum. Kind of assay: GSK_TCMDC: Inhibition of Plasmodium falciparum Dd2 in whole red blood cells, using parasite LDH activity as an index of growth. Test compounds present at 2uM.
Assay [3] relates to HepG2. The assay is described as follows: GSK_TCMDC: Percent inhibition of human HepG2 cell line. Test compounds present at 10uM.

This passage reports Inhibition results from ChEMBL document CHEMBL1157539, “Thousands of chemical starting points for antimalarial lead identification” (Nature, 2010).

Molecules are shown by their SMILES.

Consider `CC(C)CC(=O)Nc1cc(=O)[nH]c2nc(-c3ccccc3)nn12`, for which the figures for the Inhibition in assay [1], in assay [2] and in assay [3] were 89%, 85% and 0%, respectively.
As to `Cc1[nH]c(C)c(-c2ccc(OCc3ccccc3C(F)(F)F)nc2)c(=O)c1Br`, the Inhibition (commonly the share of the control response that was lost under treatment) was determined as 98% in assay [1], 97% in assay [2] and 35% in assay [3].
The like results for `CC(=O)Nc1ccc(Nc2c3ccccc3nc3ccccc23)cc1` were, in that order, 89%, 62% and 41%.
Take `O=C(O)C(F)(F)F.c1cncc(CCNCc2ccc(-c3ccc(-c4nc5ccccc5[nH]4)s3)cc2)c1`: the results for the Inhibition in assay [1], in assay [2] and in assay [3] were 100%, 99% and 35%, respectively.
For the compound `COc1cc(-c2nc(-c3ccc(C(=O)c4ccc(F)cc4)cc3)c(-c3ccccc3)[nH]2)cc(OC)c1O`, the Inhibition in assay [1] is 100%; in assay [2] it was 100%; in assay [3], 0%.
Take `CCN(CC)CCOc1ccc(C(O)(C#CC(O)(c2ccc(OCCN(CC)CC)cc2)c2ccc([N+](=O)[O-])cc2)c2ccc([N+](=O)[O-])cc2)cc1` (stereo not given): the Inhibition in assay [1] is 98%; in assay [2] it was 97%; in assay [3] it was 55%.
For the compound `CC1CCCC(NC(=O)CCOc2ccccc2)C1` (stereo not given), the Inhibition in assay [1] was 96%; in assay [2], 32%; in assay [3], 0%.
Take `CCN(CC)c1ccc(C(c2ccc(N(CC)CC)cc2)c2ccc([N+](=O)[O-])cc2)cc1`: the Inhibition in assay [1] was determined as 82%; in assay [2], 63%; in assay [3] it was 20%.
For `CCC(=O)c1ccc(-c2ccc(=O)n(CC(=O)N(CCN(CC)CC)Cc3ccc(-c4ccc(C(F)(F)F)cc4)cc3)n2)cc1`, the figures for the Inhibition in assay [1], in assay [2] and in assay [3] were 98%, 67% and 91%, respectively.
For `CC(=O)N(Cc1ccc(CC(C)NCCc2cccc(Cl)c2)cc1)Cc1ccc(CC(C)NCCc2cccc(Cl)c2)cc1` (stereo not given) the same measures were 100%, 94% and 98%.
On to `O=C(NCCc1ccccc1)c1cc(-c2cccnc2)cnc1NCC1CC1`, for which the values for the Inhibition in assay [1], in assay [2] and in assay [3] were 93%, 35% and 3%, respectively.
For `CC[C@H]1CN(Cc2ccco2)CC[C@H]1CCCc1ccnc2ccc(O)cc12` the same measures were 93%, 14% and 31%.
Regarding `CCN(CC)c1nc(Nc2cc(C)ccc2C)nc(Nc2ccccc2O)n1`, the Inhibition in assay [1] amounted to 100%; in assay [2], 99%; in assay [3] it was 0%.
For the compound `Nc1nc(N)c2cc(NS(=O)(=O)c3ccc(-c4ccccc4)cc3)ccc2n1`, the figures for the Inhibition in assay [1], in assay [2] and in assay [3] were 100%, 54% and 7%, respectively.
For `Fc1ccccc1CNc1ncc(-c2ccsc2)c(-c2nccs2)n1` the same measures were 86%, 71% and 11%.
In the case of `CCCc1ccc(S(=O)(=O)NC2CCN(C(=O)Nc3ccc(I)cc3)CC2)cc1`, the Inhibition was 97% in assay [1], 0% in assay [2] and 8% in assay [3].
With `Cl.O=C(Oc1ccc(C2CNCCc3c2cc(OC(=O)c2ccc(O)cc2)c(OC(=O)c2ccc(O)cc2)c3Cl)cc1)c1ccc(O)cc1` (stereo not given), the Inhibition in assay [1] is listed as 90%; in assay [2], 60%; in assay [3], 0%.
Consider `CN(C)CCOc1cc(NC(=O)Nc2ccc(-c3ccccc3)cc2Cl)ccc1I`, for which the figures for the Inhibition in assay [1], in assay [2] and in assay [3] were 100%, 93% and 25%, respectively.
In the case of `Cc1cccc2nc(-c3cccc(-c4ccc(NC(=O)Nc5ccc(Cl)c(Cl)c5)cc4)c3)[nH]c12`, the Inhibition was 100% in assay [1], 83% in assay [2] and 53% in assay [3].
The like results for `CCn1c(Sc2ccc(C#N)c([N+](=O)[O-])c2)nnc1-c1ccc(Cl)cc1` were, in that order, 97%, 93% and 0%.
Consider `COc1cccc(CN2CCCC(OC(c3ccccc3)c3ccccc3)C2)c1O.O=C(O)C(F)(F)F` (stereo not given), for which the Inhibition in assay [1] came out at 90%; in assay [2], 73%; in assay [3], 19%.
For `CC(C)N1CCN(C(CN2CCN(CCCOc3ccccc3-c3ccccc3)CC2)c2ccc(F)cc2)CC1.Cl` (stereo not given) the same measures were 100%, 96% and 98%.
For the compound `C#CCOc1ccc(N2C(N)=NC(N)=NC2(C)C)cc1.Cl`, the values for the Inhibition in assay [1], in assay [2] and in assay [3] were 94%, 0% and 43%, respectively.
For `CC(C)(CNCc1ccc(Cl)c(Cl)c1)c1nc(-c2ccc(Cl)c(O)c2)c(-c2ccncc2)[nH]1.Cl`, the figures for the Inhibition in assay [1], in assay [2] and in assay [3] were 100%, 97% and 43%, respectively.
On to `CS(=O)(=O)O.O=[N+]([O-])c1ccc(CNCCCCCCNCc2ccc([N+](=O)[O-])c3ccccc23)c2ccccc12`, for which the values for the Inhibition in assay [1], in assay [2] and in assay [3] were 100%, 98% and 88%, respectively.
For `Cc1cc(Nc2ncc3c(n2)N(C2CCC2)CC3)ccc1N1CCN(C)CC1.Cl` the same measures were 100%, 100% and 27%.
For `O=C(Nc1ccc(N2CCN(Cc3ccccc3)CC2)cc1)c1cccs1.O=C(O)C(F)(F)F` the same measures were 87%, 86% and 0%.
Turning to `COc1ccc(C(O)CNC(C)CCc2ccc(F)cc2)cc1C(F)(F)F.Cl` (stereo not given), the results for the Inhibition in assay [1], in assay [2] and in assay [3] were 99%, 98% and 92%, respectively.
The like results for `COc1cccc(NC(=O)N2CCOC(CCN3CCC4(CCc5ccccc54)CC3)(c3ccc(Cl)c(Cl)c3)C2)c1` (stereo not given) were, in that order, 94%, 72% and 97%.
The like results for `COc1ccc2nccc(N3CCC(SCCNCc4ccc5c(n4)NC(=O)CS5)C3)c2n1.Cl` (stereo not given) were, in that order, 95%, 100% and 34%.
As for `Cc1c(-c2cccc(Br)c2)[nH]c2nc(N)nc(N)c12`, the Inhibition in assay [1] turned out to be 100%; in assay [2] it was 61%; in assay [3], 8%.
Turning to `CCCCCCCc1c(C)nc2ccccc2c1O`, the Inhibition is 98% in assay [1], 96% in assay [2] and 0% in assay [3].
As for `COc1ccc(-c2ccc(NC(=O)c3cccc(C#N)c3)cc2)cc1CN1CCCC(C(N)=O)C1.O=C(O)C(F)(F)F` (stereo not given), the Inhibition in assay [1] came to 98%; in assay [2] it was 44%; in assay [3], 12%.
In the case of `CC(C)CCNC(=O)c1cnc2c(O)cccc2c1Nc1cccc(NC(=O)c2ccc(F)cc2)c1.O=C(O)C(F)(F)F`, the Inhibition in assay [1] was found to be 93%; in assay [2], 43%; in assay [3], 51%.
Take `CN1CCC(N2CCN(Cc3ccc(-c4ccc(-c5nc6cc(F)ccc6[nH]5)s4)cc3)CC2)CC1.O=C(O)C(F)(F)F`: the Inhibition in assay [1] was 100%; in assay [2], 100%; in assay [3], 62%.
Take `CC(C)(C)C(=O)Nc1c(-c2cc(=O)oc3cc4c(cc23)CCC4)oc2ccccc12`: the Inhibition was 100% in assay [1], 100% in assay [2] and 0% in assay [3].
In the case of `COc1ccc(NC(=O)Nc2ccc(Nc3nc(C)cc(N(C)C)n3)cc2)cc1`, the values for the Inhibition in assay [1], in assay [2] and in assay [3] were 100%, 99% and 11%, respectively.
Take `Cc1cccc(C(=O)Nc2ccnc(N3CCC(N(C)Cc4cccc(O)c4)CC3)c2)c1.O=C(O)C(F)(F)F`: the Inhibition in assay [1] was 95%; in assay [2] it was 41%; in assay [3], 7%.
Take `CC(=O)Nc1ccccc1OCc1cc2cc(C(=O)N3CCC(N4C(=O)OCc5ccccc54)CC3)ccc2o1`: the Inhibition in assay [1] is 99%; in assay [2], 98%; in assay [3], 34%.
The like results for `CC1CCCCN1S(=O)(=O)c1ccc(NC(=O)c2cc(-c3ccccc3O)n[nH]2)cc1` (stereo not given) were, in that order, 90%, 96% and 26%.
As for `O=CO.Oc1ccccc1CNCc1ccc(-c2cnc(N3CCCC(c4ccccc4)C3)nc2)cc1` (stereo not given), the figures for the Inhibition in assay [1], in assay [2] and in assay [3] were 99%, 84% and 6%, respectively.
On to `CCCCCC(C)(C)NC[C@@H](O)[C@H](Cc1ccccc1)NC(=O)c1cc(NCC)cc(N2CCCC2=O)c1.O=CO`, for which the Inhibition is recorded as 99% in assay [1], 97% in assay [2] and 9% in assay [3].
Consider `CCCNC(=O)c1cncc(-c2cccc(CNC3Cc4ccccc4C3)c2)c1.O=C(O)C(F)(F)F`, for which the Inhibition was found to be 100% in assay [1], 2% in assay [2] and 0% in assay [3].
For the compound `O=C(NC(=O)c1ccccc1)NC1CCN(c2ccnc3cc(Cl)ccc23)C1.O=C(O)C(F)(F)F` (stereo not given), the figures for the Inhibition in assay [1], in assay [2] and in assay [3] were 100%, 99% and 32%, respectively.
In the case of `CN(CCCN(C)c1cc(NC(=O)c2cccc(F)c2)ccn1)Cc1cccc(O)c1.O=C(O)C(F)(F)F`, the Inhibition in assay [1] is 92%; in assay [2] it was 4%; in assay [3] it was 0%.
In the case of `CC1CN(c2cnn(C/C=C/c3ccc(NC(=O)c4ccc5nonc5c4)cc3)c(=O)c2Cl)CC(C)N1.O=C(O)C(F)(F)F` (stereo not given), the Inhibition in assay [1] is reported as 94%; in assay [2] it was 35%; in assay [3], 71%.
On to `CN1CCC(NCc2ccc(S(=O)(=O)Nc3ccc(Oc4cccc(Cl)c4)cc3)cc2)CC1.O=C(O)C(F)(F)F`, for which the Inhibition was found to be 99% in assay [1], 5% in assay [2] and 47% in assay [3].
For `Cl.NC1=NC(c2ccccc2)N(c2ccc(Cl)c(Cl)c2)C(N)=N1` (stereo not given) the same measures were 94%, 0% and 13%.
As for `COc1ccc(C2CC(=O)C3=C(C2)NC(C)=C(C(=O)OC(C)C)C3c2c(F)cccc2Cl)cc1OC` (stereo not given), the values for the Inhibition in assay [1], in assay [2] and in assay [3] were 93%, 81% and 0%, respectively.
Turning to `COc1ccccc1C1CCN(C2CCC(NC(=O)/C=C/c3ccc(OC(F)(F)F)cc3)CC2)CC1` (stereo not given), the Inhibition in assay [1] is reported as 82%; in assay [2], 11%; in assay [3] it was 65%.
Take `COC(=O)c1ccc(NC(=O)Nc2cccc(CCNCc3ccccc3)c2)cc1.O=C(O)C(F)(F)F`: the Inhibition turned out to be 96% in assay [1], 10% in assay [2] and 2% in assay [3].
For `Cc1cc(-c2ccc3c(c2)CCN(CCC2CCC(NC(=O)/C=C/c4cccc(Cl)c4)CC2)CC3)on1.Cl` (stereo not given) the same measures were 100%, 49% and 16%.
With `O=C(O)C(F)(F)F.c1ccc2[nH]c(-c3ccc(-c4ccc(CN5CCN(CCN6CCOCC6)CC5)cc4)s3)nc2c1`, the values for the Inhibition in assay [1], in assay [2] and in assay [3] were 100%, 100% and 39%, respectively.
In the case of `O=C(O)C(F)(F)F.O=S(=O)(NCCN1CCCC1)c1ccc(-c2ccc(CN3Cc4ccccc4C3)cc2)s1`, the values for the Inhibition in assay [1], in assay [2] and in assay [3] were 89%, 18% and 19%, respectively.
`O=C(Nc1ccc2c(c1)CCC2)c1ccc(N2CCN(c3ccncc3)CC2)cc1.O=C(O)C(F)(F)F`: the Inhibition in assay [1] was determined as 100%; in assay [2], 75%; in assay [3], 72%.
Regarding `CCn1ccc2c(N3CCCS3(=O)=O)cc(C(=O)N[C@@H](Cc3ccccc3)[C@H](O)CNC3CCCCC3)cc21`, the Inhibition in assay [1] came to 97%; in assay [2], 98%; in assay [3], 0%.
As for `O=C(O)C(F)(F)F.OC1CCCN(Cc2cccc(-c3ccc(-c4nc5cc(F)ccc5[nH]4)cc3)c2)C1` (stereo not given), the results for the Inhibition in assay [1], in assay [2] and in assay [3] were 100%, 42% and 16%, respectively.
For `C=CCOC(=O)N1CCC(CNCc2cccc(-c3ccc(-c4nc5ccccc5[nH]4)s3)c2)C1.O=C(O)C(F)(F)F` (stereo not given) the same measures were 99%, 63% and 9%.
For `O=C(O)C(=O)O.Oc1c(CN2CCC(Cc3ccccc3)CC2)cc(Cl)c2cccnc12` the same measures were 96%, 94% and 49%.
For the compound `Cc1cc(N[C@@H](Cc2ccccc2)C(=O)NCc2cccs2)nc(NCCc2ccc(F)cc2)n1.O=C(O)C(F)(F)F`, the Inhibition is reported as 100% in assay [1], 83% in assay [2] and 3% in assay [3].
